# D2 ag-1: Beta-Arrestin HTS for Positive Allosteric Modulators of the Human D2 Dopamine Receptor: Agonists; DiscoveRx PathHunter D2 beta-arrestin, luminescence, 90 min; 100% = 57 uM dopamine signal; activation, % (test concentration not listed); actives 0.084% (n = 360,000); in the data active means activation above about 40%
# Target sequence (P14416 whole entry, looked up): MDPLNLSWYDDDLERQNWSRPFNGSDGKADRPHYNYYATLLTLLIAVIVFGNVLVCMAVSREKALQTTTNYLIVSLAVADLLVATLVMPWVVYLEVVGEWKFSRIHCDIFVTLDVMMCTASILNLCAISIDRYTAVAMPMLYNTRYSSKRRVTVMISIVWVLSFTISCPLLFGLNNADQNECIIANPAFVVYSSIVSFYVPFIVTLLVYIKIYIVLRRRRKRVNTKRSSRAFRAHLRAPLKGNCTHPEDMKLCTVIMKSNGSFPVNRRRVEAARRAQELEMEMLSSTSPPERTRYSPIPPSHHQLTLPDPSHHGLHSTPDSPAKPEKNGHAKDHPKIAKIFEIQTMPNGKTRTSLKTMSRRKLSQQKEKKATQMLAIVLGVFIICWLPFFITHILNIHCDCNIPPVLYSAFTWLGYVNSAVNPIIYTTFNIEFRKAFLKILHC
#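 DiscoveRx PathHunter D2 beta-arrestin cells (2,100/well) attached overnight, then compound-stimulated 90 min at 37 C in HBSS/10 mM HEPES/0.1% Tween-20 buffer; beta-galactosidase complementation read by luminescence after 1 h at ambient temperature. Dopamine 57 uM final (EC100) as control.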
# D2 PAM-1: Beta-Arrestin HTS for Positive Allosteric Modulators of the Human D2 Dopamine Receptor: Potentiators; D(2) dopamine receptor (Homo sapiens), P14416; DiscoveRx D2 beta-arrestin cells, luminescence, 90 min; 100% = 57 uM dopamine signal; potentiation, % (test concentration not listed); actives 0.23% (n = 360,000); AID 624464, 2012; in the data active means potentiation above about 50%
#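 D2 cells co-treated with compound plus 50 nM dopamine (EC20) for 90 min at 37 deg C to detect potentiation. Beta-arrestin recruitment was read as enzyme-fragment luminescence after 1 h at ambient temperature. Full response was set by 57 uM dopamine.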
# D2 ag-2: HTS Assay for Allosteric Agonists of the Human D2 Dopamine Receptor: Primary Screen for Agonists; D(2) dopamine receptor (Homo sapiens), P14416; HEK293 T-REx D2 cells, calcium flux agonist mode; activation, % at 2 µM; actives 0.53% (n = 340,000);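 active means activation over 3 SD above normal in the single-dose calcium agonist read, cut at about 30% in these data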; further: 0% is about no effect
#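 In this primary screen, compounds producing a positive calcium signal within 180 s of addition to tetracycline-induced, force-coupled HEK293 Trex D2 cells are flagged; cells are dye-loaded with a no-wash calcium kit beforehand.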
# D2 PAM-2: HTS Assay for Positive Allosteric Modulators of the Human D2 Dopamine Receptor: Primary Screen for Potentiators | D(2) dopamine receptor (Homo sapiens), P14416 | HEK293 T-REx D2, calcium flux, EC20 dopamine potentiation | potentiation, % at 10 µM | actives 0.34% (n = 340,000);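 active means potentiation over 3 SD above the plate norm, cut at about 30% in these data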; further: 0% is about no effect
#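 Calcium flux readout, no-wash dye, 1 read/s. Inducible HEK293 Trex D2 line, overnight 30 C. Compound alone 180 s (agonist flags), then EC20 dopamine, another 180 s to score potentiation.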
# D2 antagonist: HTS Assay for Allosteric Antagonists of the Human D2 Dopamine Receptor: Primary Screen for Antagonists. actives 2% (n = 340,000). D(2) dopamine receptor (Homo sapiens), P14416. inhibition, % at 10 µM. HEK293 TREx D2 cells, calcium flux, dopamine EC80; in the data active means inhibition above about 30%; inactive means below that, where a call was filed; further: 0% is about no effect
#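 In this primary screen, negative modulation is detected by tracking calcium flux after an EC80 dopamine challenge in inducible HEK293 T-REx D2 cells preexposed to test compound for 180 s.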
# * hit, by the source's call; ? = inconclusive; . = not tested or not shown. An excerpt weighted towards active compounds, which were near 2.4% of everything screened.
SMILES,D2 ag-1,D2 PAM-1,D2 ag-2,D2 PAM-2,D2 antagonist
O=C(C1COc2ccccc2O1)N1CCCCC1 (centres undefined),-1,-2,-1,0,51*
O=C(CN1CCCCC1)N1CCc2ccccc21,1,-10,0,-21,11
Cc1ccc2[nH]c3c(c2c1)CCN(C)C3,-5,-5,1,-16,34*
CN(C1CCCCC1)S(=O)(=O)c1ccc2c(c1)c(=O)c(C(=O)N1CCN(c3ccccc3F)CC1)cn2C,.,.,0,14,.
O=C(CCCCCN1C(=O)c2ccccc2C1=O)Nc1ccccc1F,-4,-5,0,2,12
Nc1cccc(N2C(=O)c3cccc4c(N)ccc(c34)C2=O)c1,-3,-21,49*,2,-18
COc1ccc(NS(=O)(=O)c2ccc3c(c2)CC(C)N3C(C)=O)c(OC)c1 (centres undefined),.,.,.,2,.
Cc1ccc(NS(=O)(=O)c2cc(Br)cnc2N)cc1C,5,-8,0,6,-27
CCCCOc1ccc(CNC(=O)C2CCCN(c3nnc(-n4c(C)ccc4C)s3)C2)cc1 (centres undefined),.,.,1,-2,.
CCCc1cc(=O)n2c(C(=O)Nc3ccc(OCC)cc3)c(C(=O)Nc3ccc(C)cc3)sc2n1,.,.,-1,-21,.
Cc1cc(C)nc(NN2C(=O)/C(=C/c3ccc(O)cc3)SC2=S)n1,-7,-18,9,8,45*
COc1ccc(/C=N/NC(=O)c2ccc(O)cc2O)cc1CSc1ccccn1,0,-1,39*,-15,19
CCN1CCN(C(=O)c2ccc3c(c2)N(Cc2ccccc2)C(=O)c2ccccc2S3=O)CC1 (centres undefined),-3,-15,1,-22,27
O=c1c2cnn(-c3ccc(Cl)cc3)c2ncn1Cc1ccc(Cl)cc1Cl,.,.,1,-2,.
CN(C)CC/C=C1/c2ccccc2Sc2ccc(Cl)cc21,-6,-36,-1,-26,103*
COC(=O)C(Cc1ccccc1)NS(=O)(=O)c1ccccc1Br (centres undefined),0,-3,2,-5,-27
O=c1c(S(=O)(=O)c2ccccc2)cn(Cc2cccc(F)c2)c2cc(N3CCOCC3)c(F)cc12,.,.,0,0,.
Cc1ccccc1C(=O)Nc1cccc(C(=O)OCc2cc(=O)n3c(C)csc3n2)c1,.,.,1,2,.
Cc1ccc(-n2ncc(C(=O)NCCc3c[nH]c4ccccc34)c2C2CCN(C(=O)OC(C)(C)C)CC2)cc1C,.,.,.,5,.
CCc1cccc(N=c2c([N+](=O)[O-])nn(-c3ccc4c(c3)OCCO4)n2O)c1,?,?,-2,0,7
Cc1ccccc1OCC(=O)Nc1ccc(S(=O)(=O)N(Cc2ccccc2)c2ccccc2)cc1,.,.,3,7,.
Cc1ccc(NC(=O)C2CCC(CNS(=O)(=O)c3ccc4c(c3)CCCC(=O)N4)CC2)c(C)c1 (centres undefined),.,.,.,9,.
CCC1CCCCN1CCCNC(=O)CSc1nc2nc(C)c(Cc3ccccc3Cl)c(C)n2n1 (centres undefined),-5,-17,0,31*,-6
CC1CCN(CCOc2cccc(Br)c2)CC1,-2,-17,29,-28,98*
CCn1c(SCC(N)=O)nc2ccccc2c1=O,0,-10,0,3,37*
SMILES,D2 ag-1,D2 PAM-1,D2 ag-2,D2 PAM-2,D2 antagonist
Cc1ccc(C)c(OCCC(=O)OCC(=O)N2c3ccccc3NC(=O)C2(C)C)c1,-3,-15,0,-3,42*
O=C(C1COc2ccccc2O1)N1CCc2ccccc21 (centres undefined),0,26,0,5,35*
CC(C)CC(OC(=O)c1nsc(Cl)c1Cl)C(=O)NC1CCCC1 (centres undefined),-3,-3,-1,1,69*
COc1ccc(NC(=O)C2CCN(C(=O)Nc3ccccc3)CC2)cc1S(=O)(=O)N(C)C,-2,-39,1,-30,77*
CC12C(=O)N(c3ccccc3C(=O)O)C(=O)C1C1C=CC2C1 (centres undefined),-1,11,4,-8,36*
CC(C)(CN1CCN(Cc2ccccc2)CC1)NS(=O)(=O)c1ccc(Cl)cc1,-2,-27,-1,-33,44*
COc1cc(OC)c(NC(=O)c2cc(C(C)=O)n3ccccc23)cc1Cl,.,.,0,2,.
CS(=O)(=O)c1ccccc1C(=O)Nc1ccccc1Cc1ccccc1,1,-1,0,-7,-14
CCOc1ccc(CC(=O)Nc2ccc3nc(N4CCCCC4)cc(C)c3c2)cc1OCC,.,.,0,12,.
CCCn1cnc2c(N)c(C)c(C)cc21,-1,-5,1,8,32*
COc1ccc(NC(=O)CSc2nc3ccccc3nc2N2CCC(C)CC2)cc1,.,.,0,-1,.
O=S1(=O)NC(=NCc2ccccc2)c2ccccc21,-3,5,0,-7,30*
Cc1ccccc1Nc1nc(N)nc(COC(=O)CCS(=O)(=O)c2ccccc2)n1,1,-4,2,-13,32*
Cc1ccc(NC(=O)N2CCN(c3ncccc3C(F)(F)F)CC2)cc1,-2,-28,0,-13,37*
CCOc1cccc(C2c3c(oc4ccccc4c3=O)C(=O)N2c2nc(C)c(C(=O)OC)s2)c1 (centres undefined),.,.,1,1,.
COc1ccccc1N1CCN(CCC(=O)Nc2ccc(F)cc2)CC1,-5,-28,5,-23,66*
Cc1cc(C)c2ccc(C)[n+]([O-])c2c1O,1,-14,0,1,37*
CCC1CCCCN1CCCNC(=O)CSc1nc2nc(C)c(Cc3ccccc3)c(C)n2n1 (centres undefined),-2,-10,1,8,-24
CCc1ccccc1NC(=O)CCCn1c(=O)c2cccn2c2ccccc21,.,.,-1,-1,.
CC(C)c1ccccc1-n1cc[nH]c1=S,-3,-11,2,5,-16
CSc1nc(C(=O)N2CCCC(N3CCN(c4ccccc4C)CC3)C2)cs1 (centres undefined),-1,-32,2,-14,39*
CCC(=O)N1c2ccc(S(=O)(=O)CCC(=O)NCc3ccc(OC)cc3)cc2CC1C (centres undefined),.,.,0,9,.
CCOC(=O)N1CCc2c(sc(NCc3ccc(N(C)C)cc3)c2C(=O)Nc2ccccc2OCC)C1,.,.,0,3,.
